Data reported in PubChem BioAssay AID738 (SRMLSC, 2007).
Among all 98,000 compounds or so, about 4,900 (5%) were called active. The list comes from a sample in which actives are over-represented; it also holds similar structures and randomly drawn compounds. A number with no mark means an inactive call. No stated cut-off is given here; in the data, active means inhibition above about 30%; inactive means the rest.

Experiment: yeast control strain growth suppression – counter-screen for post-Golgi transport modulator project, primary screen (AID 738)
Conditions: efflux-deficient yeast background strain, growth absorbance A615, 16 h; at 10 µM; hits give high values
With `Cc1nc2ccccn2c1P(=S)(N1CCCCC1)N1CCCCC1` the inhibition was 49.1% (active). For `CCC(=NCCc1ccccc1)c1c(O)n(C2CCCCC2)c(=O)[nH]c1=O`, the inhibition was 70.8% (active). Compound `COc1ccc(CCn2c(O)c(C=NCCCn3ccnc3)c(=O)[nH]c2=O)cc1OC` has an inhibition of 2.05%. `O=C(CN1CCCCC1)Nc1ccc(Br)cc1C(=O)c1ccccc1Cl` gave an inhibition of 29.2%. With `CC[N+](CC)(CC)CCCCCCCCCC[N+](CC)(CC)CC` the inhibition was -4.82%. `COc1ccc(C(=O)C2CN(C)CC2C(=O)c2ccc(OC)cc2)cc1` (stereo not given) gave an inhibition of 20.5%. In the case of `CC(C)(C)c1ccc(CN2C(=O)CN=C(c3ccccc3)c3ccccc32)cc1`, the inhibition is reported as 33.8% (active). `O=[N+]([O-])c1ccc(C2C3C(c4ccccc4)=NC4(CCCCC4)N32)cc1` (stereo not given) showed an inhibition of 18%. For `O=c1c2ccccc2nc(-c2ccc(Cl)cc2Cl)n1-c1ccncc1`, the inhibition was 9.41%. Work on `O=C(c1cc2nc(-c3ccccc3)cc(-c3ccccc3)n2n1)N1CCC2(CC1)OCCO2` yielded an inhibition of 29.5%. Work on `CCC(=NCCCO)c1c(O)n(-c2ccc(OC)cc2)c(=O)[nH]c1=O` yielded an inhibition of 3.64%. `Cn1c(O)c(C=NCCCC(=O)O)c(=O)n(C)c1=O` showed an inhibition of 2.29%. With `CCCCCCN=C(CC)c1c(O)n(CCCC)c(=O)[nH]c1=O` the inhibition was 36.3% (active). In the case of `CC(=O)Nc1ccccc1C(=O)OCC(=O)c1cccc2ccccc12`, the inhibition is reported as 0.9%. With `N#Cc1ccc(Cn2cc(C(=O)c3ccco3)c3ccccc32)cc1` the inhibition was 38.7% (active). Work on `CCOc1ccc(CN(CCCl)CCCl)cc1C(=O)OC` yielded an inhibition of 22.7%. `CC(=O)c1ccc(OC(NC(=O)Cc2ccccc2)C(Cl)(Cl)Cl)cc1` (stereo not given) showed an inhibition of 4.53%. `CC(=O)c1c(O)n(C2CCCCCC2)c(=O)[nH]c1=O` showed an inhibition of 19.8%. With `CCOC(=O)C1SC2(C(F)(F)C(F)F)CC1(O)c1c(c(OC)c3occc3c1OC)O2` (stereo not given) the inhibition was 33.6% (active). With `CCCCn1c(O)c(C(CC)=NCc2ccco2)c(=O)[nH]c1=O` the inhibition was 16.6%. `CCNc1nc2[nH]c(=O)c3c(c2s1)OC(N)=C(C#N)C3c1cccs1` (stereo not given) showed an inhibition of 5.65%. In the case of `COc1ccccc1-n1c(O)c(C=NC2CC2)c(=O)[nH]c1=O`, the inhibition is reported as 6.8%. `OC(CNC1CCCCC1)c1ccccc1` (stereo not given) gave an inhibition of 5.79%. In the case of `COc1ccc(C(=O)CC2C(=O)N(C)C(=O)N(C)C2=O)cc1`, the inhibition is reported as 6.25%. `Cc1ccc(N(C)C(=O)Oc2cccc3ccc(C)nc23)cc1` showed an inhibition of 5.47%. Work on `Cc1ccc(Cn2c(C)c3cnn(CC(=O)N4CCC5(CC4)OCCO5)c(=O)c3c2C)cc1` yielded an inhibition of -1.49%. Compound `CN1CCC(N(C)Cc2cccnc2)CC1` has an inhibition of 7.07%. With `CCOP(=S)(OCC)SCOC(=O)NCC(=O)OC` the inhibition was 4.53%. For `COc1cc(Cn2c(N)c(C(=O)NCc3ccco3)c3nc4ccccc4nc32)cc(OC)c1OC`, the inhibition was 7.01%. With `CCC(=NCc1ccco1)c1c(O)n(Cc2ccccc2)c(=O)[nH]c1=O` the inhibition was 15.9%.
